# Results as given in PubChem BioAssay (EPA / NIEHS).
# Results filed as inconclusive are left out. Calls of active or inactive are those of the source. Rule for the calls, unless noted: active = hit-call score of the fitted dose curve at least 0.9, where 1 is the maximum; inconclusive = response in the unintended direction; inactive = score below 0.9.
# What was measured:
# [1] = ATG_TCF_b_cat_CIS: Attagene CIS-FACTORIAL HepG2 Assay for human T-Cell-Factor with beta-catenin (TCF/b-cat) (AID 2282965; active = hit-call score of the fitted dose curve at least 0.9, where 1 is the maximum; inactive = score below 0.9); settings: HepG2 TCF/beta-catenin cis-reporter transcription, actives raise or lower the signal
# Procedure, shortened: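 Endogenous TCF/LEF activity read as reporter transcript level via RT-PCR and capillary electrophoresis fluorescence in transfected HepG2, 24 h exposure; gain or loss of signal fitted against DMSO controls.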
# [2] = ATG_TAL_CIS: Attagene CIS-FACTORIAL HepG2 Assay for human TAL Basal Promoter (AID 2282966; active = hit-call score of the fitted dose curve at least 0.9, where 1 is the maximum; inactive = score below 0.9;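 note: background control endpoint measuring basal TAL promoter reporter mRNA not a specific factor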); settings: HepG2 Attagene cis-factorial TAL promoter reporter; actives raise or lower the signal
# Procedure, shortened: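 Transiently transfected HepG2 (cis-regulated reporter units), 24 h treatment, mRNA read by fluorescent CE after RT-PCR; bidirectional fit, DMSO baseline.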
# [3] = ATG_TGFb_CIS: Attagene CIS-FACTORIAL HepG2 Assay for human Transforming Growth Factor (TGF) (AID 2282967; active = hit-call score of the fitted dose curve at least 0.9, where 1 is the maximum; inactive = score below 0.9); settings: HepG2 Attagene CIS TGFb reporter, mRNA transcription; actives raise or lower the signal
# Procedure, shortened: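 Transient MRTU transfection of HepG2 (FuGene 6). Dose 24 h. TriZol RNA, oligo(dT) RT, PCR, 6-FAM primer extension, HpaI cut, CE. Bidirectional fit, DMSO = baseline.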
# [4] = biological target: Nuclear receptor subfamily 1 group I member 3 (Homo sapiens) (UniProt Q14994); experiment: ATG_CAR_TRANS: Attagene TRANS-FACTORIAL HepG2 Assay for human Constitutive Androstane Receptor (CAR) (AID 2282969); settings: HepG2 Attagene TRANS-FACTORIAL CAR reporter;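 note: activators raise reporter mRNA above DMSO so AC50 marks induction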
# Sequence of Nuclear receptor subfamily 1 group I member 3 (Homo sapiens) (Q14994 whole entry, looked up, the tested form may be a part): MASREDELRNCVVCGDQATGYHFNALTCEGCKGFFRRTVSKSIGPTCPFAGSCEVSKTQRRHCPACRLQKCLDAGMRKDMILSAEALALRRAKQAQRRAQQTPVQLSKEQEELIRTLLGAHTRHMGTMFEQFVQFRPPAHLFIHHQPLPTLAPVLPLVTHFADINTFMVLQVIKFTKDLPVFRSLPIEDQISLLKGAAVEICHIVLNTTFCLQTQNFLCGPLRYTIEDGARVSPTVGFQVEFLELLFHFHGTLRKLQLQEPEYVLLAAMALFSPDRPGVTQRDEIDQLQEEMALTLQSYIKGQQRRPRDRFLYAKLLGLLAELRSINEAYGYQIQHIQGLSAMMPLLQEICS
# Procedure, shortened: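 Signal is reporter mRNA induction relative to DMSO, measured 24 h after dosing by RT-PCR with fluorescent primer extension and capillary electrophoresis. Human HepG2 liver cells carried transiently transfected chimeric NR-Gal4/GAL4-UAS reporter constructs.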
# [5] = biological target: Steroid hormone receptor ERR1 (Homo sapiens) (UniProt P11474); experiment: ATG_ERRa_TRANS: Attagene TRANS-FACTORIAL HepG2 Assay for human Estrogen-Related Receptor alpha (ERRa) (AID 2282971); settings: HepG2 Attagene TRANS reporter, ERRa transactivation
# Procedure, shortened: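 HepG2 cells transiently transfected with multiplexed GAL4-UAS reporter units reading chimeric ERRa-Gal4 activity; 24 h compound exposure. Reporter mRNA measured by RT-PCR, 6-FAM labelling, HpaI digest and capillary electrophoresis; gain of signal fitted versus DMSO baseline.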
# [6] = biological target: X-box-binding protein 1 (Homo sapiens) (UniProt P17861); experiment: ATG_Xbp1_CIS: Attagene CIS-FACTORIAL HepG2 Assay for human X-box Binding Protein 1 (XBP1) (AID 2282972; active = hit-call score of the fitted dose curve at least 0.9, where 1 is the maximum; inactive = score below 0.9); settings: HepG2 XBP1 cis-element reporter, Attagene multiplex; actives raise or lower the signal
# Sequence of X-box-binding protein 1 (Homo sapiens) (P17861 whole entry, looked up): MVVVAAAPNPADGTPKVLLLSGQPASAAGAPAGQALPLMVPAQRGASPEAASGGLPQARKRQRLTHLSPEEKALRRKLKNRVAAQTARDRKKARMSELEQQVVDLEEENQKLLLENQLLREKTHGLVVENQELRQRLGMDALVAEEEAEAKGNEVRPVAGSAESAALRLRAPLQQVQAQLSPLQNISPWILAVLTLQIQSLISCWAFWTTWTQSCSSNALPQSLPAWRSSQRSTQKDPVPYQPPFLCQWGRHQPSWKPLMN
# Procedure, shortened: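 Reporter transcripts were quantified by RT-PCR with fluorescent primer extension and capillary electrophoresis after 24 h chemical exposure. Cells: transiently transfected HepG2 carrying cis-regulated reporter constructs; data fitted bidirectionally relative to DMSO.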
# [7] = ATG_GAL4_TRANS: Attagene TRANS-FACTORIAL HepG2 Assay for GAL4 (Internal Marker) (AID 2282976); settings: HepG2 Attagene TRANS GAL4 internal marker reporter
# Procedure, shortened: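 HepG2 cells transiently transfected with multiplexed GAL4-UAS reporter constructs were dosed for 24 h. Reporter mRNA was measured by RT-PCR, 6-FAM primer extension, HpaI digestion and capillary electrophoresis, and gain of signal was fitted relative to DMSO.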
# [8] = biological target: Glucocorticoid receptor (Homo sapiens) (UniProt P04150); experiment: ATG_GR_TRANS: Attagene TRANS-FACTORIAL HepG2 Assay for human Glucocorticoid Receptor (GR) (AID 2282978); settings: HepG2 Attagene TRANS GR reporter, mRNA transcription;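 note: activators score as hits since higher reporter transcript over DMSO is fitted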
# Sequence of Glucocorticoid receptor (Homo sapiens) (P04150 whole entry, looked up, the tested form may be a part): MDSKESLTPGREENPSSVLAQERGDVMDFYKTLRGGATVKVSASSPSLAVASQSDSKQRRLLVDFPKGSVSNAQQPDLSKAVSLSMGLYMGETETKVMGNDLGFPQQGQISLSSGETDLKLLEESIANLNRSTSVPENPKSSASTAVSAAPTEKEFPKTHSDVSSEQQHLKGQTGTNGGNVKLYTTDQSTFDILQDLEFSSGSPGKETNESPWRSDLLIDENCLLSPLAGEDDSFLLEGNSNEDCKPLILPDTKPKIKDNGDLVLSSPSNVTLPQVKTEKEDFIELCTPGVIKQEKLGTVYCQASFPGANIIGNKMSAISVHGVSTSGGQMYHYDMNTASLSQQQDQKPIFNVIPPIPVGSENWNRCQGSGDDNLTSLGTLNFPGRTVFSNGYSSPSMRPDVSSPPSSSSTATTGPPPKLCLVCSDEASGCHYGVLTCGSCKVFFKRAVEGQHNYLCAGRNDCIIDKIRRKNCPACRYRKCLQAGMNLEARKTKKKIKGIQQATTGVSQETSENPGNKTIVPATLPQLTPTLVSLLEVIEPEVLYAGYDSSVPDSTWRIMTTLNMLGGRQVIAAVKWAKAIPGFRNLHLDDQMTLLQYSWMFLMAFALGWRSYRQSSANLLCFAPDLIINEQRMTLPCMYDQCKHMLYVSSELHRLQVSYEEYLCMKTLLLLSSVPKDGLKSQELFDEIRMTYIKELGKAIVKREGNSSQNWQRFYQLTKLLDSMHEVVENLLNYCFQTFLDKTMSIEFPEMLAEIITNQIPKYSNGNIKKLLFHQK
# Procedure, shortened: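 HepG2 transient transfection, multiple reporter units, GAL4-UAS under NR-GAL4 chimera control. 24 h treatment. Reporter mRNA by RT-PCR/CE fluorescence, DMSO as negative control.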
# [9] = biological target: Bile acid receptor (Homo sapiens) (UniProt Q96RI1); experiment: ATG_FXR_TRANS: Attagene TRANS-FACTORIAL HepG2 Assay for Farnesoid X Receptor (FXR) (AID 2282979); settings: HepG2 Attagene TRANS FXR-GAL4 reporter transcription;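 note: hits raise reporter mRNA above DMSO so AC50 marks FXR activation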
# Sequence of Bile acid receptor (Homo sapiens) (Q96RI1 whole entry, looked up, the tested form may be a part): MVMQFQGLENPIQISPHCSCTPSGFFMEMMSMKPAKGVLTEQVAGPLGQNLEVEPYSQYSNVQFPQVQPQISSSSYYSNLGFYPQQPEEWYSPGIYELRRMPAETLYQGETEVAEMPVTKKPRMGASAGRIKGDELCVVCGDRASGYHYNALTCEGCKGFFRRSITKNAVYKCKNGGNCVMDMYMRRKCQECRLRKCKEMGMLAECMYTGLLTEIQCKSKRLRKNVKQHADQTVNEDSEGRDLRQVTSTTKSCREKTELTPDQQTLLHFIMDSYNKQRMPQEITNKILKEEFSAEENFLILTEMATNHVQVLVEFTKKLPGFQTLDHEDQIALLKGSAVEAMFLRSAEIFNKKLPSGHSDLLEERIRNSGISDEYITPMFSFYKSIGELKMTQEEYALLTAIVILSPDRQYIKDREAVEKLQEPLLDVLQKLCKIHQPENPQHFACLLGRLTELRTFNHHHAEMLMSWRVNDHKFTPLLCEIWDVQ
# Procedure, shortened: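 HepG2 cells transiently transfected with reporter constructs in which a chimeric FXR-GAL4 protein drives a GAL4-UAS reporter; 24 h compound exposure. Reporter mRNA measured by RT-PCR, FAM labelling, HpaI digestion and capillary electrophoresis; gain-of-signal versus DMSO.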
# [10] = biological target: Hepatocyte nuclear factor 4-alpha (Homo sapiens) (UniProt P41235); experiment: ATG_HNF4a_TRANS: Attagene TRANS-FACTORIAL HepG2 Assay for human Hepatocyte Nuclear Factor 4 alpha (HNF4a) (AID 2282982); settings: HepG2 HNF4a transactivation reporter, mRNA readout
# Sequence of Hepatocyte nuclear factor 4-alpha (Homo sapiens) (P41235 whole entry, looked up): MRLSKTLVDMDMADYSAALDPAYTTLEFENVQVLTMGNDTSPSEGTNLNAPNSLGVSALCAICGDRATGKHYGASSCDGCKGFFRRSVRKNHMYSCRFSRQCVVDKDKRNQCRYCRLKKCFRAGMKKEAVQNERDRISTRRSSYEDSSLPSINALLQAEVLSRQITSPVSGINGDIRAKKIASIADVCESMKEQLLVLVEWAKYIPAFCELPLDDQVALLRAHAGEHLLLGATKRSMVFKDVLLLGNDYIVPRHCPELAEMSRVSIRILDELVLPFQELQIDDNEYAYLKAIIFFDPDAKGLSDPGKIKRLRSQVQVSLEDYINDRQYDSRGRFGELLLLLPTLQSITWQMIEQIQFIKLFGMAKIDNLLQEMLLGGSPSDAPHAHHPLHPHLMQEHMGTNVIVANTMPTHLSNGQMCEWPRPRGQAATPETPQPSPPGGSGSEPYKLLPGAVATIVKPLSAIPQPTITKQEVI
# Procedure, shortened: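 Multiplexed reporter assay: transfected HepG2, 24 h exposure, total RNA → oligo(dT) RT → PCR → 6-FAM extension → HpaI digest → CE fluorescence. DMSO = negative control.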
# [11] = ATG_M_06_TRANS: Attagene TRANS-FACTORIAL HepG2 Assay for M06 Transcription Factor (Internal Marker) (AID 2282983); settings: HepG2 Attagene TRANS M06 internal marker reporter
# Procedure, shortened: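 In this multiplexed HepG2 system, compounds are incubated 24 h with cells carrying GAL4-UAS reporter units. Reporter RNA is amplified and resolved by capillary electrophoresis, and induction is scored against DMSO.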
# [12] = biological target: Nuclear receptor subfamily 4 group A member 2 (Homo sapiens) (UniProt P43354); experiment: ATG_NURR1_TRANS: Attagene TRANS-FACTORIAL HepG2 Assay for human Nuclear Receptor Related Protein 1 (NURR1) (AID 2282985); settings: HepG2 Attagene TRANS reporter, mRNA readout
# Sequence of Nuclear receptor subfamily 4 group A member 2 (Homo sapiens) (P43354 whole entry, looked up, the tested form may be a part): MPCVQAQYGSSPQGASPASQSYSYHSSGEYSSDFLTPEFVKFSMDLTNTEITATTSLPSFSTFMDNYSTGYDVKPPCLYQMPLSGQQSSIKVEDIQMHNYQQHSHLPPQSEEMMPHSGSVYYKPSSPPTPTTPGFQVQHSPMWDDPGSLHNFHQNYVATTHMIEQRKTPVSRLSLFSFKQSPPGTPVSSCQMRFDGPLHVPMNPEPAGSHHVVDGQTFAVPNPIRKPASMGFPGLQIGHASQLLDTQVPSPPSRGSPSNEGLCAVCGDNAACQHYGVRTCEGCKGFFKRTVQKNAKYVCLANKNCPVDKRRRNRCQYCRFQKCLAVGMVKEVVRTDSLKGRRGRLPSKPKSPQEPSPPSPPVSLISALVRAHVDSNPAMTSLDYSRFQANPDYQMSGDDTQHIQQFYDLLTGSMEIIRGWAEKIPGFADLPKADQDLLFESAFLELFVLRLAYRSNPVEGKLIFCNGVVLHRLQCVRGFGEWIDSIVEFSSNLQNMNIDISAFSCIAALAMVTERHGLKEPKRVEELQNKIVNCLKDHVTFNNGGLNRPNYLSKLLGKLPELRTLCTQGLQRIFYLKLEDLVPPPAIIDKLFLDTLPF
# Procedure, shortened: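 Measures transcriptional activation by an exogenous NR-Gal4 chimera in transfected HepG2 liver cells. After 24 h, reporter RNA is reverse-transcribed, amplified and resolved by capillary electrophoresis; DMSO defines baseline.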
# [13] = ATG_VDRE_CIS: Attagene CIS-FACTORIAL HepG2 Assay for human Vitamin D Receptor Element (VDRE) (AID 2282968; active = hit-call score of the fitted dose curve at least 0.9, where 1 is the maximum; inactive = score below 0.9); settings: HepG2 VDRE cis-reporter transcription, actives raise or lower the signal
# Procedure, shortened: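 Measures endogenous factor activity through cis-element-driven reporter transcripts in transiently transfected HepG2. Cells are treated 24 h; reporter mRNA is quantified by RT-PCR and capillary electrophoresis; fitting is bidirectional.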
# [14] = biological target: Estrogen receptor (Homo sapiens) (UniProt P03372); experiment: ATG_ERa_TRANS: Attagene TRANS-FACTORIAL HepG2 Assay for human Estrogen Receptor alpha (ERa) (AID 2282970); settings: HepG2 Attagene TRANS ERa GAL4 reporter, mRNA
# Sequence of Estrogen receptor (Homo sapiens) (P03372 whole entry, looked up, the tested form may be a part): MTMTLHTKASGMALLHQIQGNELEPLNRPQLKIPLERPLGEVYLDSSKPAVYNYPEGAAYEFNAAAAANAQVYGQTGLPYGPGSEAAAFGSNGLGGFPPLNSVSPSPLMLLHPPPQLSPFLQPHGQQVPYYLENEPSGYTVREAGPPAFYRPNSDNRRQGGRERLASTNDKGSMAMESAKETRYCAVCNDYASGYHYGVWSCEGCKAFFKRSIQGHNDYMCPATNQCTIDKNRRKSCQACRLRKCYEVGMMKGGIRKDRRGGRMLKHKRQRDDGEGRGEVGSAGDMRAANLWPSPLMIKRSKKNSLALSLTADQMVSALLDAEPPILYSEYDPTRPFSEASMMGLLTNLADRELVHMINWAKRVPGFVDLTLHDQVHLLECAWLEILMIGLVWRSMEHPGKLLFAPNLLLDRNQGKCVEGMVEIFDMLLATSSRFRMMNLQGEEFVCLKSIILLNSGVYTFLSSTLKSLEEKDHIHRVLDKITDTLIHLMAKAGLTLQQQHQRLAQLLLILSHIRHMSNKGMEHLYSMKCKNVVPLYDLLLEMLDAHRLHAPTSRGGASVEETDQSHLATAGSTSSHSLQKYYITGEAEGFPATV
# Procedure, shortened: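 One of 30 multiplexed endpoints from a HepG2 TRANS system, this one reports ERa-Gal4-driven reporter mRNA. Transcripts were quantified 24 hours post-dosing by fluorescent RT-PCR and capillary electrophoresis, with activity scored as induction over DMSO.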
# [15] = biological target: Transcriptional activator Myb (Homo sapiens) (UniProt P10242); experiment: ATG_Myb_CIS: Attagene CIS-FACTORIAL HepG2 Assay for human Myeloblastosis (Myb) Proto-Oncogene Transcription Factor (AID 2282986; active = hit-call score of the fitted dose curve at least 0.9, where 1 is the maximum; inactive = score below 0.9); settings: HepG2 Attagene CIS-FACTORIAL Myb reporter transcription; actives raise or lower the signal
# Procedure, shortened: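 Multiplexed cis-reporter system in HepG2: transient transfection, 24 h treatment, mRNA readout by RT-PCR and capillary electrophoresis. Both increases and decreases are scored versus DMSO negative control.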
# [16] = ATG_M_19_TRANS: Attagene TRANS-FACTORIAL HepG2 Assay for M19 Transcription Factor (Internal Marker) (AID 2282974); settings: HepG2 Attagene TRANS-FACTORIAL M19 internal marker reporter
# Procedure, shortened: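 Gain-of-signal in reporter mRNA, relative to DMSO, was scored from capillary electrophoresis fluorescence. HepG2 cells carried transiently transfected multiple reporter transcription units and were incubated with test chemicals for 24 h.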
# [17] = biological target: Estrogen-related receptor gamma (Homo sapiens) (UniProt P62508); experiment: ATG_ERRg_TRANS: Attagene TRANS-FACTORIAL HepG2 Assay for human Estrogen-Related Receptor gamma (ERRg) (AID 2282977); settings: HepG2 Attagene TRANS reporter, ERRg transactivation;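 note: hits increase reporter signal over DMSO so potencies reflect activators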
# Sequence of Estrogen-related receptor gamma (Homo sapiens) (P62508 whole entry, looked up, the tested form may be a part): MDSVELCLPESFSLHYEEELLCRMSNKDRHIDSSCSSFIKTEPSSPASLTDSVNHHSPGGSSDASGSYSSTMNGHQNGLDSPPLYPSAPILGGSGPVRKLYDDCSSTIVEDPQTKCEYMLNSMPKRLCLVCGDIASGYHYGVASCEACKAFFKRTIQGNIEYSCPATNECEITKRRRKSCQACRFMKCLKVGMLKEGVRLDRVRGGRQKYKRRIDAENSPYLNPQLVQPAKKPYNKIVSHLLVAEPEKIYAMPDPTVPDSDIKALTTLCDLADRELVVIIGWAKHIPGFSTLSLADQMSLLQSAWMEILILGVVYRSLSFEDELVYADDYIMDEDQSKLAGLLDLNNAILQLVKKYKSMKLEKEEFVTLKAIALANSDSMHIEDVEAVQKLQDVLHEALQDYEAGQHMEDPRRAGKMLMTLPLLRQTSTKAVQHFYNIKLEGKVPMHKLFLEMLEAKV
# Procedure, shortened: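 Exogenous NR-Gal4 chimera activity was assessed in HepG2 cells bearing transfected GAL4-UAS reporters. After 24 h dosing, total RNA underwent RT-PCR, fluorescent primer extension and HpaI digestion before capillary electrophoresis, with gain of signal scored against DMSO.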
# [18] = biological target: Oxysterols receptor LXR-beta (Homo sapiens) (UniProt P55055); experiment: ATG_LXRb_TRANS: Attagene TRANS-FACTORIAL HepG2 Assay for human Liver X Receptor beta (LXRb) (AID 2282981); settings: HepG2 Attagene TRANS GAL4-LXRb reporter, mRNA
# Sequence of Oxysterols receptor LXR-beta (Homo sapiens) (P55055 whole entry, looked up, the tested form may be a part): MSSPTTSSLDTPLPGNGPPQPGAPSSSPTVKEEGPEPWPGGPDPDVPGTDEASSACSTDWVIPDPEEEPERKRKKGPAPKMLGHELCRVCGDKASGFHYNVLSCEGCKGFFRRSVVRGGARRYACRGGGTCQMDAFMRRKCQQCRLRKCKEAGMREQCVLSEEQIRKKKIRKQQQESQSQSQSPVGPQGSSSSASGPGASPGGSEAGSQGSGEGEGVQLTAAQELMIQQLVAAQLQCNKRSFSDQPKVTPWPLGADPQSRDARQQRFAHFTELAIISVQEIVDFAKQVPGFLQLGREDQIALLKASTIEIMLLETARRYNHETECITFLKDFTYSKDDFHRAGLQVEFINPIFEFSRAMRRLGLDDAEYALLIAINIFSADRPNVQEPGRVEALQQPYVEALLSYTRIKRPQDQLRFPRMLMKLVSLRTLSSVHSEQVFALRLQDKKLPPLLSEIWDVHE
# Procedure, shortened: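 After 24 h of chemical treatment, transfected HepG2 cells yield total RNA; reporter cDNA is PCR-amplified, FAM-labelled, HpaI-cut and run on capillary electrophoresis. Signal reflects chimeric LXRb-Gal4 activity on GAL4-UAS reporters.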
# [19] = ATG_M_32_TRANS: Attagene TRANS-FACTORIAL HepG2 Assay for M32 Transcription Factor (Internal Marker) (AID 2282984); settings: HepG2 Attagene TRANS M32 internal marker reporter;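 note: transcript level of a background control reporter unit measured by RT-PCR and capillary electrophoresis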
# Procedure, shortened: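 Cell-based TRANS-format assay in HepG2: exogenous chimeric GAL4 reporter units transiently expressed, compounds applied 24 h. Reporter mRNA detected by RT-PCR plus capillary electrophoresis; this readout is an internal background marker.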
# [20] = biological target: Oxysterols receptor LXR-alpha (Homo sapiens) (UniProt Q13133); experiment: ATG_LXRa_TRANS: Attagene TRANS-FACTORIAL HepG2 Assay for human Liver X Receptor alpha (LXRa) (AID 2282980); settings: HepG2 Attagene TRANS reporter, LXRa transactivation
# Sequence of Oxysterols receptor LXR-alpha (Homo sapiens) (Q13133 whole entry, looked up, the tested form may be a part): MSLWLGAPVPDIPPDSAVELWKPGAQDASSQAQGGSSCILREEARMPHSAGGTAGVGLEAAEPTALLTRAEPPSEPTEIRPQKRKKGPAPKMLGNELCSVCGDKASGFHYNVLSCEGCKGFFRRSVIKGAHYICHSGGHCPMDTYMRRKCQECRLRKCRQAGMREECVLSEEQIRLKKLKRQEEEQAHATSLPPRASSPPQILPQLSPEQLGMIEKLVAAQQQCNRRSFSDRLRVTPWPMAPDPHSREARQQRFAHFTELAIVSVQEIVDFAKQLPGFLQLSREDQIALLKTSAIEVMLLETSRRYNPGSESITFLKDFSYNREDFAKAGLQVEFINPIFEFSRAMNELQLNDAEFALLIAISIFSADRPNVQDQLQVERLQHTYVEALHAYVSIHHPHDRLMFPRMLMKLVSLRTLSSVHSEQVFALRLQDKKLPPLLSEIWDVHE
# Procedure, shortened: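 HepG2 cells were transiently transfected with multiplexed reporter units driven by chimeric LXRa–GAL4 fusion proteins, then dosed for 24 h. Reporter mRNA was quantified by RT-PCR, fluorescent labelling and capillary electrophoresis; gain of signal fitted against DMSO baseline.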
structure (smiles),measurement,setting,value
COc1cc(S(=O)(=O)O)c(C)cc1N=Nc1c(O)ccc2cc(S(=O)(=O)O)ccc12,outcome,[1],inactive
same,outcome,[2],inactive
same,outcome,[3],inactive
same,outcome,[4],inactive
same,outcome,[5],inactive
same,outcome,[6],inactive
same,outcome,[7],inactive
same,outcome,[8],inactive
same,outcome,[9],inactive
same,outcome,[10],inactive
same,outcome,[11],inactive
same,outcome,[12],inactive
Cc1nc(-c2ccc3c(c2)CCN(CCC2CCC(NC(=O)/C=C/c4ccc(F)cc4)CC2)CC3)no1 (stereo not given),outcome,[1],inactive
same,outcome,[2],inactive
same,outcome,[3],inactive
same,outcome,[13],inactive
same,outcome,[14],inactive
same,outcome,[6],inactive
same,outcome,[8],inactive
same,outcome,[9],inactive
same,outcome,[11],inactive
same,outcome,[15],inactive
CN[C@H]1CC[C@@H](c2ccc(Cl)c(Cl)c2)c2ccc(S(N)(=O)=O)cc21,outcome,[1],inactive
same,outcome,[2],inactive
same,outcome,[3],inactive
same,outcome,[13],inactive
same,outcome,[4],inactive
same,outcome,[5],inactive
same,outcome,[6],inactive
same,outcome,[16],inactive
same,outcome,[7],inactive
same,outcome,[17],inactive
same,outcome,[9],inactive
same,outcome,[18],inactive
same,outcome,[10],inactive
same,outcome,[11],inactive
same,outcome,[19],inactive
same,outcome,[15],inactive
CC(C)c1ccc(C(=O)N=C(N)N)cc1S(C)(=O)=O,outcome,[1],inactive
same,outcome,[2],inactive
same,outcome,[3],inactive
same,outcome,[13],inactive
same,AC50,[14],68.6 µM (active)
same,outcome,[6],inactive
same,outcome,[8],inactive
same,outcome,[18],inactive
same,outcome,[11],inactive
same,outcome,[19],inactive
same,outcome,[15],inactive
Cc1ccc(C)c(O)c1C,outcome,[1],inactive
same,outcome,[2],inactive
same,outcome,[3],inactive
same,outcome,[4],inactive
same,outcome,[14],inactive
same,outcome,[6],inactive
same,outcome,[10],inactive
same,outcome,[11],inactive
O=C(N[C@@H](Cc1ccccc1)[C@@H](O)C(=O)N1C[C@@H](O)[C@@H](O)C1)c1cc2cc(Cl)ccc2[nH]1,outcome,[1],inactive
same,outcome,[2],inactive
same,outcome,[3],inactive
same,outcome,[13],inactive
same,outcome,[14],inactive
same,AC50,[6],151 µM (active)
same,outcome,[7],inactive
same,outcome,[8],inactive
same,outcome,[11],inactive
same,outcome,[19],inactive
same,outcome,[15],inactive
Nc1ccccc1N,outcome,[1],inactive
same,outcome,[2],inactive
same,outcome,[3],inactive
same,outcome,[4],inactive
same,AC50,[6],51.8 µM (active)
same,outcome,[8],inactive
same,outcome,[20],inactive
same,outcome,[18],inactive
same,outcome,[10],inactive
same,outcome,[11],inactive
same,outcome,[19],inactive
CCCCCCCCCCCCCCCCCC(=O)O,outcome,[1],inactive
same,outcome,[2],inactive
same,outcome,[3],inactive
same,AC50,[14],25.9 µM (active)
same,outcome,[6],inactive
same,outcome,[16],inactive
same,outcome,[7],inactive
same,outcome,[17],inactive
CC(CO)OC(C)CO (stereo not given) (tested in a mixture with another compound),outcome,[1],inactive
same,outcome,[2],inactive
same,outcome,[3],inactive
same,outcome,[13],inactive
same,outcome,[6],inactive
same,outcome,[9],inactive
same,outcome,[11],inactive
same,outcome,[19],inactive
CCCCCCOCCO,outcome,[1],inactive
same,outcome,[2],inactive
same,outcome,[3],inactive
same,outcome,[13],inactive
same,outcome,[6],inactive
same,outcome,[16],inactive
same,outcome,[7],inactive
same,outcome,[8],inactive
same,outcome,[20],inactive
same,outcome,[18],inactive
same,outcome,[10],inactive
same,outcome,[11],inactive
same,outcome,[19],inactive
same,outcome,[12],inactive
Cc1cccc(C)c1O,outcome,[1],inactive
same,outcome,[2],inactive
same,outcome,[3],inactive
same,outcome,[13],inactive
same,outcome,[6],inactive
same,outcome,[16],inactive
same,outcome,[7],inactive
same,outcome,[17],inactive
same,outcome,[11],inactive
same,outcome,[19],inactive
same,outcome,[12],inactive
